In PubChem BioAssay AID1159580 (chemical genetic matrix, 2015):
Where “and” joins values, the source holds several entries; their conditions need not be identical. Equal values may be shown once. Screen size: about 5,500 compounds; about 2,000 (36%) were called active. Another 18% or so got no clear call; they are omitted. Rule as the data show it: active = normalized growth mostly below about 0.91 (no sharp cut-off); inconclusive = no clear call, values can overlap the other calls; inactive = mostly above about 0.92. The list shows a part of the results.

Assay: chemical genetic growth profiling, strain panel (AID 1159580);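 also: tested at 20 µM; growth read once vehicle control cultures reached saturation at 30 °C; 1 = growth at the plate median or of vehicle wells; lower values mean less growth of the strain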
Settings: S. cerevisiae deletion strains, growth OD

Measured: normalized growth

COc1ccc(-c2c(O)c3c(OC)c4c(cc3oc2=O)OC(C)(C)C=C4)cc1
active: locus YDR137W, strain rgp1, active compounds read low 0.845 | locus YDR388W, active compounds read low 0.924 | locus YDR392W, strain spt3, active compounds read low 0.725 | locus YDR502C, strain sam2, active compounds read low 0.891 | locus YJL129C, strain trk1, active compounds read low 0.789 | locus YJL168C, strain set2, active compounds read low 0.93
inactive: locus YAL013W, strain DEP1, active compounds read low 0.959 | locus YAL021C, strain ccr4, active compounds read low 0.938 | locus YAL026C, strain drs2, active compounds read low 0.952 | locus YAL030W, strain snc1, active compounds read low 0.951 | locus YBL061C, strain skt5, active compounds read low 0.942 | locus YBR009C, strain hhf1, active compounds read low 0.953 | locus YBR021W, strain FUR4, active compounds read low 0.946 | locus YBR023C, strain chs3, active compounds read low 0.947 | locus YBR171W, strain sec66, active compounds read low 0.919 | locus YBR229C, strain ROT2, active compounds read low 0.951 | locus YBR231C, strain swc5, active compounds read low 0.954 | locus YBR279W, strain paf1, active compounds read low 0.972 | locus YCL011C, strain gbp2, active compounds read low 0.957 | locus YCL016C, strain dcc1, active compounds read low 0.955 | locus YCL029C, strain bik1, active compounds read low 0.937 | locus YCL061C, strain MRC1, active compounds read low 0.945 | locus YCL069W, strain vba3, active compounds read low 0.955 | locus YCR088W, strain abp1, active compounds read low 0.947 | locus YDL005C, strain med2, active compounds read low 0.966 | locus YDL035C, strain GPR1, active compounds read low 1 | locus YDL040C, strain nat1, active compounds read low 0.95 | locus YDL074C, strain BRE1, active compounds read low 0.967 | locus YDL101C, strain DUN1, active compounds read low 0.962 | locus YDL185W, strain tfp1, active compounds read low 0.944 | locus YDL192W, strain arf1, active compounds read low 0.959 | locus YDR001C, strain nth1, active compounds read low 0.948 | locus YDR069C, strain doa4, active compounds read low 0.992 | locus YDR101C, strain arx1, active compounds read low 0.961 | locus YDR150W, strain NUM1, active compounds read low 0.936 | locus YDR159W, strain sac3, active compounds read low 1.01 | locus YDR162C, strain NBP2, active compounds read low 0.962 | locus YDR195W, strain ref2 0.981 | locus YDR297W, strain sur2, active compounds read low 1.02 | locus YDR318W, strain mcm21, active compounds read low 0.936 | locus YDR334W, strain swr1, active compounds read low 0.955 | locus YDR335W, strain msn5, active compounds read low 0.971 | locus YEL003W, strain gim4, active compounds read low 0.958 | locus YEL037C, strain rad23, active compounds read low 0.962 | locus YEL061C, strain CIN8 (second series), active compounds read low 0.957 | locus YER015W, strain faa2, active compounds read low 0.975 | locus YER016W, strain bim1, active compounds read low 0.951 | locus YER110C, active compounds read low 0.949 | locus YER111C, strain swi4, active compounds read low 0.969 | locus YER155C, strain BEM2 (second series), active compounds read low 0.963 | locus YER155C, strain BEM2, active compounds read low 0.956 | locus YER167W, strain BCK2, active compounds read low 0.954 | locus YFR010W, strain ubp6, active compounds read low 0.967 | locus YGL078C, strain dbp3, active compounds read low 0.99 | locus YGL086W, strain mad1, active compounds read low 0.949 | locus YGL167C, strain pmr1, active compounds read low 0.92 | locus YGL173C, strain kem1, active compounds read low 0.958 | locus YGL227W, strain vid30, active compounds read low 0.953 | locus YGL240W, strain doc1, active compounds read low 0.989 | locus YGL248W, strain PDE1, active compounds read low 0.979 | locus YGL253W, strain hxk2, active compounds read low 0.949 | locus YGR078C, strain PAC10, active compounds read low 0.984 | locus YGR135W, strain pre9, active compounds read low 0.931 | locus YGR252W, strain gcn5, active compounds read low 0.96 | locus YHR013C, strain ard1, active compounds read low 0.959 | locus YHR027C, strain rpn1, active compounds read low 0.973 | locus YHR030C, strain SLT2, active compounds read low 0.956 and 1 | locus YHR079C, strain IRE1 (second series), active compounds read low 0.953 | locus YHR079C, strain IRE1, active compounds read low 0.992 | locus YHR094C, strain hxt1, active compounds read low 0.939 | locus YHR129C, strain ARP1, active compounds read low 0.972 | locus YHR142W, strain chs7, active compounds read low 0.925 | locus YHR200W, strain rpn10, active compounds read low 0.946 | locus YIL066C, strain RNR3, active compounds read low 0.957 | locus YIL073C, strain SPO22, active compounds read low 0.919 | locus YIL125W, strain kgd1, active compounds read low 0.978 | locus YIR030C, strain dcg1, active compounds read low 0.958 | locus YJL092W, strain hpr5, active compounds read low 0.946 | locus YJL095W, strain BCK1 (second series), active compounds read low 0.954 | locus YJL095W, strain BCK1, active compounds read low 0.944 and 0.971 | locus YJL115W, strain asf1, active compounds read low 0.962 | locus YJL134W, strain LCB3, active compounds read low 0.942 | locus YJL154C, strain vps35, active compounds read low 0.958 | locus YJL164C, strain tpk1, active compounds read low 0.967 | locus YJL166W, strain qcr8, active compounds read low 0.966 | locus YJL187C, strain SWE1 (second series), active compounds read low 0.943
